Experimental data: PubChem BioAssay
Some of the results follow. The source made the active and inactive calls.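 The calls were made as follows, unless noted: active = mean inhibition of at least 40% at 20 µM; inactive = the rest.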

Assays:
[1] = Apaf-1 inhibitors, single-dose retest, confirmation, biochemical, fluorescence, DEVD-Rh110, 20 µM (AID 504614); settings: reconstituted apoptosome, caspase-3 DEVD-Rh110 fluorescence; at 20 µM; stronger effect = higher value;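 also: plate controls were DMSO wells for no effect and DEVD-CHO caspase inhibitor control wells for full effect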
[2] = Rh110 fluorescence interference by putative Apaf-1 inhibitors, confirmation, artefact control for Apaf-1 inhibitor project, biochemical, 20 µM (AID 504615;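 active = signal rise of 40% or more at 20 µM, treated as a fluorescence artifact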); settings: quenched caspase reaction, at 20 µM, stronger effect = higher value
[3] = fluorescence interference of Apaf-1 inhibitor hits, dose response, artefact control for Apaf-1 inhibitor project (AID 588538; call rule not given here); settings: fluorescence interference counterscreen, Apaf-1 assay format
[4] = inhibition of Brca1/Bard1 split-luciferase complementation, confirmation, counter-screen for Mdm2/MdmX interaction inhibitor project, luminescence, single concentration (AID 504668; call rule not given here); settings: Brca1/Bard1 bimolecular luciferase complementation counterscreen, at 8 µM, stronger effect = higher value
[5] = Peg3 promoter reporter inhibitors, retest, confirmation, cell-based, HeLa, luciferase reporter, single concentration (AID 602417;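 active = at 20 µM dose, 40% or more inhibition averaged across four replicates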); settings: HeLa PEG-Prom luciferase reporter, luminescence, overnight; at 20 µM; stronger effect = higher value
PEG-3 [6] = target: PEG-3 (UniProt Q6IN02); assay: Peg3 promoter luciferase inhibitors, potency, dose response, cell-based, HeLa, CREF/GAPDH counter-screen panel (AID 624167); settings: CREF/GAPDH counter-screens; HeLa PEG-Prom luciferase reporter, overnight, run 1, dose range 1, at 100 µM (top of the series) unless noted
PEG-3 [7] = target: PEG-3 (UniProt Q6IN02); assay: as above; settings: CREF/GAPDH counter-screens; HeLa PEG-Prom luciferase reporter, overnight, run 2, dose range 1, at 100 µM (top of the series) unless noted
[8] = HIF-2a reporter inhibitor retest, confirmation, luminescence, 786-0 RCC cells (AID 651580;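 active = mean inhibition across four replicates of at least 40 percent at the single tested concentration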); settings: HIF-2a luciferase reporter luminescence, overnight, at 18.8 µM, stronger effect = higher value
[9] = HIF-1a luciferase reporter signal reduction – MiaPaCa-2 cells, single concentration, counter-screen for HIF-2a inhibitor project, confirmation (AID 651589;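 active = mean inhibition of the reporter signal across four replicates at the single tested dose of 50% or more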); settings: MiaPaCa-2 HIF-1a luciferase reporter, desferoxamine, overnight; at 18.8 µM; stronger effect = higher value

Chain of PEG-3 (Q6IN02 whole entry, looked up): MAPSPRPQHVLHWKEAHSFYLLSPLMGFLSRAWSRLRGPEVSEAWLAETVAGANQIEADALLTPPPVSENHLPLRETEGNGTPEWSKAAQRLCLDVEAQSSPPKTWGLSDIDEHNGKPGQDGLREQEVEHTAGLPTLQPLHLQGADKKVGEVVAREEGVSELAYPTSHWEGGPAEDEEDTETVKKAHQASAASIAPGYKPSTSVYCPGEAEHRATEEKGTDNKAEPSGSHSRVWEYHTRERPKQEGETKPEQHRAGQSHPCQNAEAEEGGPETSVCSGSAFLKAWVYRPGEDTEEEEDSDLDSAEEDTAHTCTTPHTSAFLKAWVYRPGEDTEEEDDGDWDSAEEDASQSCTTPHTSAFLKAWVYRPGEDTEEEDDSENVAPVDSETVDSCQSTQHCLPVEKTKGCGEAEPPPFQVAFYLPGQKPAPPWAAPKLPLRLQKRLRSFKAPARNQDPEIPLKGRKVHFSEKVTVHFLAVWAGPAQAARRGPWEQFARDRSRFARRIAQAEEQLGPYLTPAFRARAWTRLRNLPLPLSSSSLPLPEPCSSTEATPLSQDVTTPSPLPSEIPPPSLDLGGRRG

Q: With `CCCC[C@@H]1CN=C(N)N1CCc1cc(C(F)(F)F)cc(C(F)(F)F)c1` as the compound, how does the inhibition [1] read?
A: 11.5% (inactive)

Q: What about the activation (fluorescence interference) [2] of the same compound?
A: 3.05% (inactive)

Q: What does the source list for `Cc1cc(C)n(-c2nc(SCC(=O)N3CCCC3)c3c4c(sc3n2)CCCC4)n1`?
A: inhibition [1]: 26.4% (inactive); activation (fluorescence interference) [2]: 8.64% (inactive)

Q: For `Oc1ccc(N=Cc2c(O)ccc3ccccc23)cc1`, which inhibition [1] is on record?
A: 19.4% (inactive)

Q: What about the activation (fluorescence interference) [2] of the same compound?
A: 0.51% (inactive)

Q: What does the source list for `O=C(CCCN1CCc2[nH]c3ccc(F)cc3c2C1)c1ccc(F)cc1`?
A: inhibition [1]: 65.3% (active); activation (fluorescence interference) [2]: 4.85% (inactive); IC50 [3]: > 100 µM (inactive)

Q: What does the source list for `Cc1cc(N2CCCC2)ccc1NC(=O)COc1ccc(Cl)cc1`?
A: inhibition [1]: 28.9% (inactive); activation (fluorescence interference) [2]: 1.52% (inactive)

Q: Which results are given for `CCCCNC(=O)C(C)N(CCN(C)C)C(=O)CCCCCN1C(=O)NC(c2ccc(Cl)cc2)C(C(=O)OCc2ccccc2)=C1C` (stereo not drawn)?
A: inhibition [1]: 22.9% (inactive); activation (fluorescence interference) [2]: -179% (inactive); inhibition [4]: 27.8% (active); inhibition [5]: 99.7% (active); inhibition (PEG-3 [6]): 102%; inhibition (PEG-3 [7]): 101%

Q: Which inhibition [1] does the source give for `COC1=C(N2CCOCC2)C(=O)c2ccccc2C1=O` here?
A: 29.1% (inactive)

Q: What about the activation (fluorescence interference) [2] of the same compound?
A: 4% (inactive)

Q: With `O=C(CN1CCN(S(=O)(=O)c2ccc3ccccc3c2)CC1)NC(=O)NC1CCCCC1` as the compound, how does the inhibition [1] read?
A: 26.3% (inactive)

Q: What about the activation (fluorescence interference) [2] of the same compound?
A: 20% (inactive)

Q: Which results are given for `Cc1[nH]n(-c2ccccc2)c(=O)c1/C=N/NC(=O)c1ccoc1C`?
A: inhibition [1]: 62% (active); activation (fluorescence interference) [2]: -3.23% (inactive); IC50 [3]: > 100 µM (inactive)

Q: Which results are given for `NC[C@H](Cc1ccccc1)NCCc1cc(C(F)(F)F)cc(C(F)(F)F)c1`?
A: inhibition [1]: 17.2% (inactive); activation (fluorescence interference) [2]: 11.5% (inactive)

Q: With `O=C(CCNS(=O)(=O)c1ccccc1)NCCSc1ccc(Br)cc1` as the compound, how does the inhibition [1] read?
A: 40% (active)

Q: What about the activation (fluorescence interference) [2] of the same compound?
A: 5.12% (inactive)

Q: And the IC50 [3]?
A: > 100 µM (inactive)

Q: What does the source list for `CCCCCCCCCCOC(=O)Cn1c(COc2cccc(OC)c2)[n+](C)c2ccccc21`?
A: inhibition [1]: 74.8% (active); activation (fluorescence interference) [2]: 23% (inactive); inhibition [4]: 31.2% (active); IC50 [3]: > 100 µM (inactive)

Q: For `Cc1ccc2c(c1)C1CN(C)CCC1N2S(=O)(=O)c1ccc(Oc2ccc([N+](=O)[O-])cc2)cc1` (stereo not drawn), which inhibition [1] is on record?
A: 20.2% (inactive)

Q: And the activation (fluorescence interference) [2]?
A: 1.73% (inactive)

Q: For `CCc1ccc(CNC(=O)C2CCN(c3nnc(C)c4c(C)n(-c5ccc(C)cc5)nc34)CC2)cc1`, which inhibition [1] is on record?
A: 13.2% (inactive)

Q: And the activation (fluorescence interference) [2]?
A: 0.21% (inactive)

Q: And the inhibition [4]?
A: 23.7% (active)

Q: And the inhibition [8]?
A: -2.57% (inactive)

Q: And the inhibition [9]?
A: 20.1% (inactive)

Q: Which inhibition [1] does the source give for `C(=N/Nc1cc(N2CCOCC2)nc(N2CCOCC2)n1)/c1ccccc1` here?
A: 27.8% (inactive)

Q: And the activation (fluorescence interference) [2]?
A: 2.85% (inactive)

Q: With `COc1ccc(NC(=O)CN(Cc2ccccc2)S(C)(=O)=O)cc1OC` as the compound, how does the inhibition [1] read?
A: 3.82% (inactive)

Q: What about the activation (fluorescence interference) [2] of the same compound?
A: 2.48% (inactive)

Q: What does the source list for `COc1cccc(-c2sc3ccc(OC)cc3c2-c2ccc(OCCN3CCCCC3)cc2)c1`?
A: inhibition [1]: 4.75% (inactive); activation (fluorescence interference) [2]: 11.8% (inactive); inhibition [4]: 32.7% (active)

Q: With `CCOC(=O)C1CCN(C(=O)c2cccc(S(=O)(=O)N(CC)c3ccccc3)c2)CC1` as the compound, how does the inhibition [1] read?
A: 27.8% (inactive)

Q: And the activation (fluorescence interference) [2]?
A: 5.38% (inactive)

Q: Which results are given for `CCN(CC(=O)NCc1cccs1)C(=O)c1cccc(S(=O)(=O)Nc2ccccc2OC)c1`?
A: inhibition [1]: 36.9% (inactive); activation (fluorescence interference) [2]: -3.02% (inactive)

Q: Which inhibition [1] does the source give for `Cc1ccc2nc(N3CCN(C(=O)c4ccco4)CC3)sc2c1` here?
A: 15.7% (inactive)

Q: And the activation (fluorescence interference) [2]?
A: -1.75% (inactive)

Q: With `c1ccc2c(CCN3CCNC[C@H]3Cc3cccc4ccccc34)cccc2c1` as the compound, how does the inhibition [1] read?
A: 24.8% (inactive)

Q: And the activation (fluorescence interference) [2]?
A: 8.34% (inactive)

Q: What does the source list for `CCN1C(=NCc2ccc(OC)cc2)N[C@@H](CCc2ccccc2)[C@H](C(=O)NCc2ccc(OC)cc2)[C@H]1C`?
A: inhibition [1]: 4.13% (inactive); activation (fluorescence interference) [2]: 7.82% (inactive)

Q: For `CCCCCCc1cc2cc(-c3nnc(-c4ccccc4)o3)c(=O)oc2cc1O`, which inhibition [1] is on record?
A: 76% (active)

Q: And the activation (fluorescence interference) [2]?
A: 7.27% (inactive)

Q: And the IC50 [3]?
A: > 100 µM (inactive)

Q: What does the source list for `CN(C)S(=O)(=O)c1ccc2oc(SCC(=O)Nc3ccccc3F)nc2c1`?
A: inhibition [1]: 77.8% (active); activation (fluorescence interference) [2]: 10.6% (inactive); IC50 [3]: > 100 µM (inactive)

Q: With `CCOc1c(Br)cc(/C=C2\C(=O)N(CCC#N)N=C2C)cc1OC` as the compound, how does the inhibition [1] read?
A: 13.1% (inactive)

Q: And the activation (fluorescence interference) [2]?
A: 1.73% (inactive)

Q: With `CCOC(=O)N1CCC(NC(=O)C(C)n2c3ccccc3c3cnn(C)c(=O)c32)CC1` (stereo not drawn) as the compound, how does the inhibition [1] read?
A: 14% (inactive)

Q: And the activation (fluorescence interference) [2]?
A: 17.6% (inactive)

Q: With `O=C(O)c1cc(Cl)c(Cl)cc1C(=O)Nc1cccc2ncccc12` as the compound, how does the inhibition [1] read?
A: 1.69% (inactive)

Q: What about the activation (fluorescence interference) [2] of the same compound?
A: -4.02% (inactive)

Q: Which results are given for `NC(N)=NCCCc1cn(CC(=O)N2CCNCC2)nn1`?
A: inhibition [1]: 9.2% (inactive); activation (fluorescence interference) [2]: -2.11% (inactive)

Q: Which inhibition [1] does the source give for `CC(=O)Nc1ccc(Nc2cc(C)nc(Nc3ccc(NC(C)=O)cc3)n2)cc1` here?
A: 10.4% (inactive)

Q: And the activation (fluorescence interference) [2]?
A: 4.46% (inactive)
